Hits are enriched below; roughly 7.6% of the tested compounds scored in any of these assays.
SW480 rerep: DNA re-replication induction in SW480 cells; SW480 DNA re-replication, Hoechst DNA content imaging, 48 h; hit rate 1.8% among 340,000; AID 624297; Potency, µM (doses to about 46.1 µM), inactives show at the highest dose re-replication activation, hits mostly activators; note: potency is the fitted concentration of half-maximal effect; % of control where 0% means no effect; nearly all actives have a fitted effect of over 55% in size
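First, 250 cells per well were seeded. Next, compound or vehicle (23 nL) was pinned in, plates sat 48 hr at 37 C. Finally Hoechst was added for 40 min before fluorescence scanning.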
hERG WT inh: blocks the wildtype human KCNH2 potassium channel. Q12809. U2OS, BacMam KCNH2, thallium flux FluxOr; stronger effect = lower value. activity change, % at 1.84 µM. hit rate 0.37% among 340,000;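 active = maximum activity change below -70%; inconclusive = maximum activity change between -70% and -50%; inactive = maximum activity change above -50%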; note: % is set by controls: 0 for no effect and ±100 for the full control effect
Target sequence (Q12809 whole entry, looked up): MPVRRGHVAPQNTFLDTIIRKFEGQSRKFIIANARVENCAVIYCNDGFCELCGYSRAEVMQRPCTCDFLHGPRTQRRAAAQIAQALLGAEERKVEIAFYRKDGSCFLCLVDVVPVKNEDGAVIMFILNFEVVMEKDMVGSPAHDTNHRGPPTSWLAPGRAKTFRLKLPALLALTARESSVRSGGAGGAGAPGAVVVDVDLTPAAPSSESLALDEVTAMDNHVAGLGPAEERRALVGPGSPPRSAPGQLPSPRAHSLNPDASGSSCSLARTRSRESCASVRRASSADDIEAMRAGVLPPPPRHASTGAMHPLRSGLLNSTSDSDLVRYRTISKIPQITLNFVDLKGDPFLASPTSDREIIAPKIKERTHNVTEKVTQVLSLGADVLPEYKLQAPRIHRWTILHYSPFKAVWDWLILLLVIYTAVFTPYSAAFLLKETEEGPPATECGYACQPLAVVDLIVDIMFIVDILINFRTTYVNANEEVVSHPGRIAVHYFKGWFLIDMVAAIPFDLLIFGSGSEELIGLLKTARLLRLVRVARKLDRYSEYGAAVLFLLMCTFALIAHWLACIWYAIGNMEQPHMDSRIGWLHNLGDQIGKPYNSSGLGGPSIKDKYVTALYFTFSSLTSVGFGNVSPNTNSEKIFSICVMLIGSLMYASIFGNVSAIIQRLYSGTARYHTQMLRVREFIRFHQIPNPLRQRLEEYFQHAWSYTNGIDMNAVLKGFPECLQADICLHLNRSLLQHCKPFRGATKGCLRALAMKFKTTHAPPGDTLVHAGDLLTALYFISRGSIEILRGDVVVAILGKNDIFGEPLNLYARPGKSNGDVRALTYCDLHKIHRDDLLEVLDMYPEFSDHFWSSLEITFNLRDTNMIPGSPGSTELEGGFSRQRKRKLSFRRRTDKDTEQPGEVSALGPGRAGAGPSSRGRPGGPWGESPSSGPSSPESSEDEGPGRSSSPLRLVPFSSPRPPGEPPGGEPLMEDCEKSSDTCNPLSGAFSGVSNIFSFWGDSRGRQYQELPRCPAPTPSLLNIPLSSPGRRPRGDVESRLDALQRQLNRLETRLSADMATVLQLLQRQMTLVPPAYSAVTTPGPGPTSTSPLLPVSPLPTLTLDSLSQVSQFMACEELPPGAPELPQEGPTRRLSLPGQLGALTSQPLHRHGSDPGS
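U2OS cells transduced with wild-type KCNH2 virus are loaded with FluxOr dye for 45 min, and thallium flux is measured in kinetic reads before and after stimulation buffer. Rate constants are normalized to DMSO controls.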
KB-3-1 cytotox: kills parental KB-3-1 adenocarcinoma cells | KB-3-1 viability, CellTiter-Glo ATP luminescence, 72 h | Potency, µM (series often up to 46.1 µM), usual class: cytotoxic | hit rate 1.4% among 400,000; note: potency is the fitted concentration of half-maximal effect; % is set by controls: 0 for no effect and ±100 for the full control effect; nearly all actives have a fitted effect of over 60% in size
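KB-3-1 cells, DMEM (no phenol red) + 10% FBS; compound by pin transfer, 72 h, 37 °C. Readout: CellTiter-Glo luminescence after 10 min. Data normalized, curve-fitted.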
MCF10A rerep: inducers of DNA re-replication in MCF 10A breast cells; MCF 10A DNA re-replication, Hoechst nuclear intensity, 48 h; Potency, µM (doses to about 46.1 µM), for inactives: at the top dose activity, positive = re-replication, hits mostly activators; hit rate 2.9% among 350,000; note: potency is the fitted concentration of half-maximal effect; % of control where 0% means no effect; nearly all actives have a fitted effect of over 50% in size
KCNH2 3.1 inh: blocks the human KCNH2 3.1 channel isoform; activity change, % (tested at about 1.8 µM); hit rate 0.95% among 340,000; U2OS KCNH2 3.1, thallium flux FluxOr; stronger effect = lower value;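 active = maximum activity change below -70%; inconclusive = maximum activity change from -70% to -50%; inactive = maximum activity change above -50%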;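 note: thallium influx rate constant from kinetic fluorescence after stimulation buffer; % is set by controls: 0 for no effect and ±100 for the full control effect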
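Normalized rate constant (relative to positive and negative DMSO controls) derived from a 2 min kinetic fluorescence read after stimulation; U2OS cells expressing the 3.1 isoform via virus at 1.77 x 10^8 /mL.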
KB-V1 MDR tox: kills drug-selected multidrug resistant KB-V1 cells; KB-V1 MDR cells viability, CellTiter-Glo, 72 h; Potency, µM (doses to about 46.1 µM), hits mostly cytotoxic; hit rate 3.4% among 400,000; note: potency is the fitted concentration of half-maximal effect; % is set by controls: 0 for no effect and ±100 for the full control effect; nearly all actives have a fitted effect of over 60% in size
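Cells of the MDR subline KB-V1 are plated, dosed with compound at multiple concentrations, and incubated 72 h at 37 degrees C; CellTiter-Glo is then added and luminescence read after 10 min.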
* marks the source's active call; other numbers are inactive results; i = inactive; ? = inconclusive; · = not tested or not shown; [ ] = another dose, or the depositor's remark. Unless noted, calls come from the whole dose curve; as a rule, active = well fitted curve in the direction sought with a large enough effect; inconclusive = small, poorly fitted or top-dose-only effect, or another doubt; inactive = no such curve, though single readings can be large; an effect the other way counts as inactive or inconclusive.

SMILES	SW480 rerep	hERG WT inh	KB-3-1 cytotox	MCF10A rerep	KCNH2 3.1 inh	KB-V1 MDR tox
CCOc1ccccc1NC(=O)Nc1ccccn1	-0.6%	16.5	i	1.0%	17.5	?
CC(=O)N1CCN(c2ccccc2NC(=O)c2cc(Br)ccc2Cl)CC1	?	-0.8	i	25.1%	-19.1	i
COc1ccc(Cl)cc1NC(=O)c1ccc(CN2C(=O)CCn3nc(C)cc32)cc1	·	·	i	·	·	i
Cc1nn(CCCC(=O)NCCc2ccccc2)c(C)c1[N+](=O)[O-]	-9.0%	-4.5	i	5.7%	15.6	i
Cc1c(C(=O)N2CCN(c3ccccc3)CC2)sc2ncnc(N3CCN(c4ccccn4)CC3)c12	1.2%	1.9	i	1.1%	-12.4	?
Cc1ccc(N2C(=O)[C@@H]3[C@H](C2=O)[C@H]2C=CC=NN2[C@@H]3C(=O)Nc2ccc(Cl)cc2)cc1	0.3%	6.8	i	13.6%	6.3	i
N=c1c(C(=O)NCc2ccc(F)cc2)cc2c(=O)n3ccccc3nc2n1CCCN1CCOCC1	?	-7.8	i	2.82µM*	-16.7	i
COC(=O)[C@H](Cc1ccccc1)NC(=O)NCCc1ccccc1F	-6.2%	8.5	i	-4.2%	1.9	i
C=C[C@@H]1c2cc(C)ccc2N(S(=O)(=O)c2ccc(C)cc2)[C@H](c2ccc(C(=O)OC)cc2)C1(C#N)C#N	·	·	i	·	·	i
CCN(CC)c1nc2ccccc2nc1C(C#N)C(=O)NCCCOC (stereo not drawn)	?	-10.1	?	28.3%	-5.9	?
CCN(Cc1cccc(S(=O)(=O)O)c1)c1ccc(C(=C2C=CC(=[N+](CC)Cc3cccc(S(=O)(=O)O)c3)C=C2)c2ccc(O)cc2S(=O)(=O)O)cc1	·	·	i	·	·	i
COc1ccc(/C=N/NC(=O)c2ccn[nH]2)cc1COc1ccc(Cl)cc1Cl	?	8.5	i	11.6µM*	0.0	i
Cc1cc(C)c(C#N)c(SCc2nnc(-c3ccccc3[N+](=O)[O-])o2)n1	-5.3%	0.4	i	2.5%	1.9	?
Cc1cc(C)nc(/N=C(\N)Nc2ccc(OCc3ccccc3)cc2)n1	?	18.2	?	?	-79.8*	?
O=[N+]([O-])c1ccc(Cl)c(CN2CCN(c3ncc(Cc4ccccc4)cn3)CC2)c1	·	·	?	·	·	5.17µM*
CCCC(=O)N1CCN(c2nc3ccc(Cl)cc3s2)CC1	-0.3%	0.6	18.4µM*	?	4.8	?
Cc1ccc(-c2cc(C(=O)NN=C3CCCC3)c3ccccc3n2)cc1	-4.4%	-197.4*	i	0.6%	16.1	i
O=C(OCc1nnc(-c2ccccc2)o1)c1cc([N+](=O)[O-])ccc1Cl	6.1%	2.3	i	0.7%	-0.8	i
O=S(=O)(NCCN1CCCC1)c1ccc(C(F)(F)F)cc1	-9.4%	-11.2	?	-10.0%	-10.0	i
CN(CC(=O)Nc1ccc(Cl)c(S(=O)(=O)N2CCOCC2)c1)C(=O)c1ccc(C#N)cc1	10.3%	-6.0	i	-3.7%	-11.3	i
CCc1nnc(NC(=O)c2cc3c(s2)CCCCC3)s1	-8.9%	-0.7	i	0.3%	6.5	i
CCOc1ccc(NC(=O)C2(c3cccs3)CCOCC2)cc1	·	·	i	·	·	i
COCCSc1ccccc1C(=O)N1CCOCC1	5.8%	-3.8	i	-2.4%	-85.6*	i
NC(=O)C1CCN(Cc2nc3ccccc3c(=O)[nH]2)CC1	-2.1%	-1.2	i	425.2%[0.0737 µM]	-4.9	i
CCOc1ccc(NC(=O)NCCN2CCN(c3cccc(C)c3C)CC2)cc1	?	35.9	i	-10.8%	-88.8*	i
SMILES	SW480 rerep	hERG WT inh	KB-3-1 cytotox	MCF10A rerep	KCNH2 3.1 inh	KB-V1 MDR tox
Cc1ccccc1NC(=O)Cc1nc(COC(=O)c2ccc(S(C)(=O)=O)c([N+](=O)[O-])c2)cs1	13.5%	-23.1	?	3.66µM*	6.4	i
CCOc1cc(C(=O)Nc2cc(C)ccc2OC)ccc1OCC(=O)N1CCCCC1	-147.0%	3.2	i	-35.5%	-0.2	7.31µM*
CC(SCc1ccccc1)C(=O)N/N=C/c1ccc(OCC(=O)NCc2ccco2)cc1 (stereo not drawn)	-1.8%	-8.4	?	?	-0.6	?
O=C(CCCN1C(=O)/C(=C/c2cccc(Br)c2)SC1=S)NCCCN1CCOCC1	-1.9%	0.9	?	23.1µM*	-1.9	?
Cc1ccccc1C(=O)NC(CC(C)C)C(=O)N1CCN(c2ccccc2)CC1 (stereo not drawn)	11.3%	-0.5	i	-24.1%	7.1	i
Cc1c(Cl)cccc1N=C1NC(=O)CS1	·	15.9	i	·	1.9	i
CCOc1cccc(N2CCN(CCNC(=O)Nc3ccc(C)cc3)CC2)c1C	-19.0%	6.3	i	-3.7%[9.22 µM]	-93.4*	i
C=C1N[C@]2(C(=O)COC(C)=O)[C@@H](C[C@H]3[C@@H]4CCC5=CC(=O)C=C[C@]5(C)[C@H]4[C@@H](O)C[C@@]32C)O1	-4.7%	·	·	0.0%	·	·
CCCCCCNC(=O)C(C#N)c1nc2ccccc2nc1N1CCOCC1 (stereo not drawn)	-4.1%	-3.7	i	-4.0%	-6.8	i
Cc1cc(C)nc(/N=C(\N)Nc2cccc(OCc3ccccc3)c2)n1	?	1.6	?	13µM*	?	5.8µM*
COc1ccc(N2CCN(C(=O)[C@H](Cc3c[nH]c4ccccc34)NC(C)=O)CC2)cc1	-6.6%	-12.3	i	-9.9%	7.6	i
COc1ccccc1C(=O)Nc1ccnn1C1CCN(CCC(C)c2ccc(C)o2)CC1 (stereo not drawn)	12.3%	-104.0*	i	8.3%	-98.3*	i
O=C(NNC1=C(C(=O)C(F)(F)F)CCC1)c1ccccc1O	-3.0%[9.22 µM]	4.2	?	?	0.2	i
CCC(=NNC(=O)c1ccc2c(c1)nc(C)n2CC)c1cc(F)ccc1O	?	-8.7	?	10.5%	-8.7	2.31µM*
COc1ccc(/C=C2\Sc3ccc(C(=O)N4CCN(Cc5ccccc5)CC4)cc3N(C)C2=O)cc1OC	?	-6.6	i	20.6µM*	-20.5	i
CC(=O)Nc1ccc(-c2ccnc3c2CC(C)(C(=O)NCc2ccc(F)c(F)c2)O3)cc1 (stereo not drawn)	·	·	8.2µM*	·	·	i
CC(=O)c1c(C)oc2ccc(N(C(C)=O)S(=O)(=O)c3ccc(Cl)c([N+](=O)[O-])c3)cc12	?	-12.7	?	1.84µM*	-14.0	?
CSc1cc(-c2ccc(Cl)cc2)c(C(=O)NN)s1	?	-4.5	?	?	-11.8	8.2µM*
Cc1ccc(C(C(=O)NCc2ccco2)N(C(=O)CNC(=O)c2cccs2)c2c(C)cccc2C)cc1 (stereo not drawn)	?	-2.2	i	18.4µM*	-0.7	i
COc1ccc(C(C#N)=Cc2ccc(NC(C)=O)cc2)cc1	?	0.5	i	16.4µM*	-17.9	i
Cc1ccc(Cn2cc(S(=O)(=O)c3ccc(C)cc3)c(=O)c3cc(F)c(N4CCCC4)cc32)cc1	·	·	i	·	·	i
